Source: PubChem BioAssay (Tox21)
Several values for one entry are separate records, joined by “and”; a condition that tells them apart may be missing. Identical values can stand only once. Inconclusive results are not listed. Entries that show only a call come without a potency. The source holds several records for some structures; these can differ, active in one and inactive in another. Activity calls are given as the source filed them. Unless noted, calls come from the whole dose curve; as a rule, active = well fitted curve in the direction sought with a large enough effect in the repeat runs; inconclusive = weak or mixed curves; inactive = no such curve, though single readings can be large; an effect the other way counts as inactive or inconclusive.

What was measured:
[1] = qHTS assay to identify small molecule agonists of the estrogen receptor alpha (ER-alpha) signaling pathway in the presence of an antagonist - cell viability counter screen (AID 1259386);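 note: cells exposed to compounds for 22 h at 37 °C before the viability read; nearly all actives have a fitted effect of over 30% in size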; note: potency is the fitted concentration of half-maximal effect
How it was run: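 Read-out: CellTiter-Fluor fluorescence after 1hr reagent incubation, measured in the same wells as the luciferase readout. VM7Luc4E2 cells were exposed to 15 compound concentrations with 10.0nM ICI-182,780 for 22hr at 37C.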

[2] = molecular target: Progesterone receptor (Homo sapiens) (UniProt P06401); experiment: qHTS assay to identify small molecule agonists of the progesterone receptor (PR) signaling pathway (AID 1346784; calls by dose curve; note: nearly all actives have a fitted effect of over 30% in size; note: potency is the fitted concentration of half-maximal effect)
How it was run: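 Using charcoal-stripped serum (2%) to limit endogenous steroids, PR-UAS-bla HEK 293T cells received compounds for 16 hr at 37C after 6 hr plating; beta-lactamase FRET fluorescence was recorded following 2 hr substrate loading at room temperature.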

[3] = qHTS assay to identify small molecule agonists of the progesterone receptor (PR) signaling pathway - cell viability counter screen (AID 1346799; calls by dose curve; note: nearly all actives have a fitted effect of over 45% in size; note: potency is the fitted concentration of half-maximal effect)
How it was run: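 Cytotoxicity in PR-bla HEK293T cells: 16 h compound, 37C; CellTiter-Glo added post-FRET read; luminescence after 30 min RT.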

[4] = qHTS assay to identify small molecule agonists of the TGF-beta/Smad signaling pathway - cell viability counter screen (AID 1346829); note: nearly all actives have a fitted effect of over 45% in size; note: potency is the fitted concentration of half-maximal effect
How it was run: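 Tox21 qHTS format: SBE-bla HEK 293T cells treated with DMSO-dissolved compounds for 5 hr; CellTiter-Glo luminescence after 30 min at room temperature.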

[5] = qHTS assay to identify small molecule agonists of the TGF-beta/Smad signaling pathway (AID 1346859; active = well fitted activation curve with a large enough effect in the signal ratio in the repeat runs, not every such curve was filed as active; the % refers to the signal ratio; note: series mostly up to about 77 µM)
How it was run: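 Stable Smad binding element-beta-lactamase HEK 293T cells; 5 hr compound exposure at 37 C under 5% CO2; 2 hr room-temperature substrate step; fluorescence excited at 405 nm, collected at 460 nm and 530 nm.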

[6] = Human pregnane X receptor (PXR) small molecule agonists, qHTS cell viability counter screen (AID 1346977); note: nearly all actives have a fitted effect of over 50% in size; note: potency is the fitted concentration of half-maximal effect
How it was run: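 Readout is CellTiter-Fluor fluorescence from PXR-Luc HepG2 cells. Plated cells rested 5hr, then were treated with compounds for 24hr at 37C and 5% CO2, with reagent present during the last hour.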

[7] = Caspase-3/7 induction in HepG2 cells by small molecules, qHTS assay (AID 1346978); note: nearly all actives have a fitted effect of over 15% in size; note: potency is the fitted concentration of half-maximal effect
How it was run: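 Caspase-3/7 induction was measured by Caspase-Glo 3/7 luminescence (30 min, room temperature) after a 17 hr compound exposure of wild-type HepG2 cells seeded at 2,000 per well and pre-incubated 5 hr.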

[8] = Caspase-3/7 induction in CHO-K1 cells by small molecules, qHTS cell viability counter screen (AID 1346979); note: nearly all actives have a fitted effect of over 35% in size; note: potency is the fitted concentration of half-maximal effect
How it was run: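 To flag cytotoxic compounds, treated CHO-K1 wild-type cells were given CellTiter-Fluor at 16hr and read fluorescently after 1hr at 37C; the caspase-3/7 luminescence was measured in these same wells.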

[9] = Caspase-3/7 induction in CHO-K1 cells by small molecules, qHTS assay (AID 1346980); note: nearly all actives have a fitted effect of over 15% in size; note: potency is the fitted concentration of half-maximal effect
How it was run: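 Luminescent Caspase-Glo 3/7 read (30min, room temperature) quantified apoptosis induction. Cells were wild-type CHO-K1, treated with compound for 17hr at 37 C and 5% CO2.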

[10] = Caspase-3/7 induction in HepG2 cells by small molecules, qHTS cell viability counter screen (AID 1346981); note: nearly all actives have a fitted effect of over 30% in size; note: potency is the fitted concentration of half-maximal effect
How it was run: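 Fluorescence read-out of live-cell protease activity (CellTiter-Fluor) after 1 hr with reagent. This was measured in the same wells as the caspase-3/7 luminescence, on HepG2 cells exposed to DMSO-dissolved compounds for 16 hr at 37 C.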

[11] = molecular target: Nuclear receptor subfamily 1 group I member 2 (Homo sapiens) (UniProt O75469); experiment: Human pregnane X receptor (PXR) small molecule agonists, qHTS assay (AID 1346982); note: nearly all actives have a fitted effect of over 35% in size; note: potency is the fitted concentration of half-maximal effect
How it was run: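 HepG2 PXR-Luc reporter line, 5% charcoal-stripped FBS; 5 hr pre-incubation, compound (DMSO) 24 hr at 37 C/5% CO2; ONE-Glo 30 min RT; luminescence read-out.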

[12] = molecular target: Nuclear receptor subfamily 1 group I member 2 (Rattus norvegicus) (UniProt Q9R1A7); experiment: Rat pregnane X receptor (rPXR) activation by small molecules, qHTS assay (AID 1346983); details: rPXR luciferase reporter cells, One-Glo luminescence, 24 h; stronger effect = higher value; note: nearly all actives have a fitted effect of over 20% in size
How it was run: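 Luminescent readout (One-Glo luciferase, 30 min room temperature) followed 24 hr compound treatment at 37 C of rPXR cells plated 2,000 per well and preincubated 5hr; qHTS format with compounds delivered in DMSO.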

[13] = molecular target: Nuclear receptor subfamily 1 group I member 2 (Homo sapiens) (UniProt O75469); experiment: CYP3A4 induction through human pregnane X receptor (PXR) by small molecules, qHTS assay (AID 1346984); note: nearly all actives have a fitted effect of over 40% in size
How it was run: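 HepG2-derived DPX-2 line carrying PXR plus a CYP3A4-promoter luciferase reporter; cells plated 5 hr, compound-exposed 24 hr at 37C. CYP3A4 activity probed with 3uM (final) Luciferin-IPA for 3hr, then luciferase read after One-Glo.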

[14] = molecular target: Nuclear receptor subfamily 1 group I member 2 (Homo sapiens) (UniProt O75469); experiment: Human pregnane X receptor (PXR) activation by small molecules, qHTS assay (AID 1346985); note: nearly all actives have a fitted effect of over 40% in size
How it was run: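 DPX-2 cells (HepG2 co-transfected with a PXR response element and a CYP3A4-promoter luciferase construct) were seeded at 2,000 per well, rested 5 hr at 37C, then exposed to DMSO-dissolved compounds for 24 hr. Activation was read as luciferase luminescence.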

[15] = molecular target: Acetylcholinesterase (Homo sapiens) (UniProt P22303); experiment: Acetylcholinesterase (AChE) small molecule antagonists: colormetric cell-based qHTS assay (AID 1347395; calls by dose curve; note: nearly all actives have a fitted effect of over 30% in size; note: potency is the fitted concentration of half-maximal effect)
How it was run: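 Neuroblastoma line SH-SY5Y supplied the enzyme; cells were preincubated with compound for 30 min at 37 C and 5% CO2. Acetylthiocholine with DTNB was then added for 90 min at 37 C, and thiocholine was measured by colour.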

[16] = molecular target: Progesterone receptor (Homo sapiens) (UniProt P06401); experiment: qHTS assay to identify small molecule antagonists of the progesterone receptor (PR) signaling pathway (AID 1346795; active = well fitted inhibition curve with a large enough effect in the signal ratio in the repeat runs, not every such curve was filed as active; the % refers to the signal ratio; note: potency is the fitted concentration of half-maximal effect)
How it was run: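 Inhibition of R5020-induced (1 nM final) beta-lactamase reporter signal in PR-UAS-bla HEK293T cells was scored by FRET fluorescence after overnight (16 hr) compound treatment.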

[17] = molecular target: Thyrotropin-releasing hormone receptor (Homo sapiens) (UniProt P34981); experiment: qHTS assay to identify small molecule agonists of the thyrotropin-releasing hormone receptor (TRHR) signaling pathway (AID 1346891; calls by dose curve;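 note: HEK293 cells expressing TRHR with calcium dye readout; series mostly up to about 58 µM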)
How it was run: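 In 1536-format, 1500 TRHR-Hek293 cells per well grew 18 h, took up calcium dye for 2 h at 37 °C, received compound, and were read kinetically; 15-point titrations, triplicates.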

[18] = qHTS assay to identify small molecule antagonists of the progesterone receptor (PR) signaling pathway - cell viability counter screen (AID 1346798); note: nearly all actives have a fitted effect of over 50% in size; note: potency is the fitted concentration of half-maximal effect
How it was run: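 ATP content as viability readout: CellTiter-Glo luminescence, 30 min room temperature, in PR-UAS-bla HEK293T cells after 16 hr compound/R5020 treatment at 37C and 5% CO2.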

[19] = molecular target: Thyrotropin-releasing hormone receptor (Homo sapiens) (UniProt P34981); experiment: qHTS assay to identify small molecule antagonists of the thyrotropin-releasing hormone receptor (TRHR) signaling pathway (AID 1346877; active = well fitted inhibition curve with a large enough effect in the repeat runs, not every such curve was filed as active; note: series mostly up to about 51 µM)
How it was run: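 HEK293/TRHR cells, 18 h, 37 °C; Ca2+ dye 2 h; cpd 5 min RT; TRH 1 nM final; fluorescence read 3 min, 1 s intervals; 15 concs, triplicate.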

[20] = qHTS assay to identify small molecule antagonists of the TGF-beta/Smad signaling pathway - cell viability counter screen (AID 1346824); note: nearly all actives have a fitted effect of over 50% in size
How it was run: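 Cytotoxicity counter-screen run in the same wells as the beta-lactamase Smad reporter read: CellTiter-Glo luminescence after 30 min at room temperature. HEK 293T SBE-bla cells had 5 hr compound exposure at 37 C with TGF-beta1 (0.25 ng/mL stock).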

Sequence of Progesterone receptor (Homo sapiens) (P06401 whole entry, looked up): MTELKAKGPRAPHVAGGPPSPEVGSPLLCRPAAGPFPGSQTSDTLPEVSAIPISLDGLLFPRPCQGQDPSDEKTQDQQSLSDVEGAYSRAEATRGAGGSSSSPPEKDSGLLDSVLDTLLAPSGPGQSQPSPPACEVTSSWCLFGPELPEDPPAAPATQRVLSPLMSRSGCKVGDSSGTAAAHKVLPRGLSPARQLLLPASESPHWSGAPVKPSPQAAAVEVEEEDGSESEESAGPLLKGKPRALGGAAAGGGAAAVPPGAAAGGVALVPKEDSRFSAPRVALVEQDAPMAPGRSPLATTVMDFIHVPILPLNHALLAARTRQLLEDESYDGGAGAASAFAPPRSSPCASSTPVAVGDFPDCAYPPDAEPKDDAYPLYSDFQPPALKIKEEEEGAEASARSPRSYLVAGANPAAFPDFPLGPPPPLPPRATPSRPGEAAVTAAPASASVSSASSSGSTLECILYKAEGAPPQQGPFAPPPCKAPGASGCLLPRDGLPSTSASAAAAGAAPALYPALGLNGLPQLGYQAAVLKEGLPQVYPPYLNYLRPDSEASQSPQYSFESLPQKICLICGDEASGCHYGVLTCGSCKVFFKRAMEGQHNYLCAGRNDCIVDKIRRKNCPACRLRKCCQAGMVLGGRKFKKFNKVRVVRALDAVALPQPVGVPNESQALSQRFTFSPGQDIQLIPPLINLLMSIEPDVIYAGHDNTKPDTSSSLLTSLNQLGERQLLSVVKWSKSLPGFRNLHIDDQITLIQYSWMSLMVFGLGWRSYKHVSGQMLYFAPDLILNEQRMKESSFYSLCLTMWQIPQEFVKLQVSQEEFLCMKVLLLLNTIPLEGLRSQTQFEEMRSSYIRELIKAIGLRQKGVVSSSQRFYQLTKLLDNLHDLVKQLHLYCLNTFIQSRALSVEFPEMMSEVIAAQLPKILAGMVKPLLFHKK
Sequence of Acetylcholinesterase (Homo sapiens) (P22303 whole entry, looked up): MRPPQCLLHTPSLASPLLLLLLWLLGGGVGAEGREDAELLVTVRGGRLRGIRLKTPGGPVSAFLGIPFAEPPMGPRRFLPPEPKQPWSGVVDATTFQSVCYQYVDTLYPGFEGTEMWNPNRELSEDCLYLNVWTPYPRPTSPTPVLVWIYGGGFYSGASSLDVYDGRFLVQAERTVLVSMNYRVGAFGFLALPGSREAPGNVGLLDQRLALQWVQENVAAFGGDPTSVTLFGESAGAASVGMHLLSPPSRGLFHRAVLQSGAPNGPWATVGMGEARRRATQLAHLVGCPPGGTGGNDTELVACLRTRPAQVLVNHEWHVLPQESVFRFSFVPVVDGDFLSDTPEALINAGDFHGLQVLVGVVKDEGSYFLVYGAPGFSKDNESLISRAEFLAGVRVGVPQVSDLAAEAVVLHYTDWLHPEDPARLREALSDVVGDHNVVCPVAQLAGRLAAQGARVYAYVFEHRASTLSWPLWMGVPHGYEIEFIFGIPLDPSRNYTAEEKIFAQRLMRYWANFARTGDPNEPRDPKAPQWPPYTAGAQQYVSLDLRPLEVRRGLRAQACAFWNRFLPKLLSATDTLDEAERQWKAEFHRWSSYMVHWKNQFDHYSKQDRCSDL
Sequence of Nuclear receptor subfamily 1 group I member 2 (Rattus norvegicus) (Q9R1A7 whole entry, looked up): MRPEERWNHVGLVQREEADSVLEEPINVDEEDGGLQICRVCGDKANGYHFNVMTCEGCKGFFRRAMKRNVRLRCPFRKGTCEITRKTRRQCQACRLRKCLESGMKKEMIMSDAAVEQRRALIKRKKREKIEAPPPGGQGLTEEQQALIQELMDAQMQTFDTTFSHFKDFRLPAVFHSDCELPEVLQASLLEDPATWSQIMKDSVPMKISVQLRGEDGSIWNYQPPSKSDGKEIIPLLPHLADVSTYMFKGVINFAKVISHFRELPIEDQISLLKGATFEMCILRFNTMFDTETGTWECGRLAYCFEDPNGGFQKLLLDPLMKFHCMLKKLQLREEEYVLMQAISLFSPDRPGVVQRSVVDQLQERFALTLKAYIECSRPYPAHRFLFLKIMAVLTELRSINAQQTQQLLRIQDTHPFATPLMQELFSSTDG
Sequence of Thyrotropin-releasing hormone receptor (Homo sapiens) (P34981 whole entry, looked up): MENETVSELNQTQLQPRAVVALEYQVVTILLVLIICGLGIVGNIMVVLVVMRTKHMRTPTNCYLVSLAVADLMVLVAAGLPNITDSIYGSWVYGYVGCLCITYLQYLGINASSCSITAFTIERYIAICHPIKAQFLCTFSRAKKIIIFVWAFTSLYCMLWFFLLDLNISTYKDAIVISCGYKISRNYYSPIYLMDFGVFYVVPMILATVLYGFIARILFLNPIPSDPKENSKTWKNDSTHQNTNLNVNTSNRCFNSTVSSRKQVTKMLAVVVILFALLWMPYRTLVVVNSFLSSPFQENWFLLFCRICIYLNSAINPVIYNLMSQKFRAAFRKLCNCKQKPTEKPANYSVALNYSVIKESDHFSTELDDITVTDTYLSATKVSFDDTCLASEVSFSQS
Sequence of Nuclear receptor subfamily 1 group I member 2 (Homo sapiens) (O75469 whole entry, looked up): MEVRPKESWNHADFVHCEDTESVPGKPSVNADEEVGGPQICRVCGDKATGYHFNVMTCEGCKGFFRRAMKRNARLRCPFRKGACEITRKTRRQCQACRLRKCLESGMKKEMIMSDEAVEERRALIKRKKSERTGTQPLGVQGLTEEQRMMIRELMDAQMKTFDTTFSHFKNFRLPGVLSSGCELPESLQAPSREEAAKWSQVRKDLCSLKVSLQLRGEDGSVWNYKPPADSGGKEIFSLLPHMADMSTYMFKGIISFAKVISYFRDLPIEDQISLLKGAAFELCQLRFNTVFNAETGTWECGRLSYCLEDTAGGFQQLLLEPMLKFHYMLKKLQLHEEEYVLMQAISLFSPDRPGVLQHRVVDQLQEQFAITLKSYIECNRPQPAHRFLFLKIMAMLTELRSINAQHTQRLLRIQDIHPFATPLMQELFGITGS

Compound	Potency [1]	Potency [2]	Potency [3]	Potency [4]	outcome [5]	Potency [6]	Potency [7]	Potency [8]	Potency [9]	Potency [10]	Potency [11]	max activation [12]	outcome [13]	outcome [14]	Potency [15]	Potency [16]	Potency [17]	Potency [18]	Potency [19]	Potency [20]
C[C@]12CCC(=O)C(O)=C1CC[C@@H]1[C@@H]2CC[C@]2(C)C(=O)CC[C@@H]12	inactive	inactive	inactive	inactive	inactive	inactive	inactive	inactive	inactive	inactive	54.5 µM (active) and inactive	-2.61% (inactive)	inactive	inactive	inactive	–	–	–	–	–
O=[N+]([O-])c1ccc(O)c([N+](=O)[O-])c1	30.8 µM (active) and 27.3 µM (active)	inactive	–	inactive	inactive	24.4 µM (active) and 54.5 µM (active)	inactive	48.8 µM (active) and 54.5 µM (active)	–	–	inactive	–	–	–	inactive	inactive	inactive	–	–	–
Oc1cc(Cl)ccc1Oc1ccc(Cl)cc1Cl	–	–	31.4 µM (active) and inactive	39.8 µM (active) and inactive	inactive	31.4 µM (active) and 29.8 µM (active)	64.4 µM (active) and inactive	28.8 µM (active) and 26.6 µM (active)	59.1 µM (active) and inactive	44.3 µM (active)	–	-0.85% (inactive)	–	–	inactive	13.3 µM (active)	–	31.4 µM (active)	–	–
CCC(CC)Nc1c([N+](=O)[O-])cc(C)c(C)c1[N+](=O)[O-]	inactive	inactive	inactive	inactive	inactive	inactive	inactive	inactive	–	inactive	61.9 µM (active) and inactive	–	–	–	inactive	–	inactive	inactive	–	–
CN(C)c1ccc(C(=O)c2ccc(N(C)C)cc2)cc1	–	inactive	inactive	inactive	inactive	54.5 µM (active)	–	24.3 µM (active)	inactive	48.6 µM (active)	48.1 µM (active) and 17.2 µM (active)	–	–	–	inactive	27.3 µM (active)	inactive	–	inactive	–
CCc1cccc(CC)c1N(COC)C(=O)CCl	inactive	inactive	–	inactive	inactive	39.8 µM (active) and inactive	inactive	16.7 µM (active)	–	–	10.5 µM (active) and 1.37 µM (active)	–	–	–	inactive	–	inactive	inactive	–	inactive
Brc1ccc(Oc2cc(Br)c(Br)cc2Br)c(Br)c1	inactive	inactive	38.6 µM (active) and 43.6 µM (active)	inactive	inactive	inactive	inactive	–	–	inactive	17.2 µM (active) and 30.9 µM (active)	–	–	–	inactive	–	inactive	inactive	inactive	–
N#Cc1cc(Br)c(O)c(Br)c1	inactive	inactive	–	inactive	inactive	inactive	inactive	–	–	–	68.5 µM (active) and inactive	–	–	–	inactive	inactive	inactive	–	inactive	inactive
COP(=S)(OC)Oc1ccc([N+](=O)[O-])cc1	–	inactive	inactive	inactive	inactive	inactive	inactive	68.7 µM (active) and inactive	inactive	inactive	inactive	–	–	–	25.2 µM (active)	inactive and 24.3 µM (active)	inactive	inactive	inactive	inactive
C[C@]12CCC(=O)C[C@@H]1CC[C@@H]1[C@@H]2CC[C@]2(C)[C@@H](O)CC[C@@H]12	inactive	3.03 µM (active) and 1.94 µM (active)	48 µM (active)	inactive	inactive	inactive	inactive	–	inactive	inactive	–	-5.43% (inactive)	–	–	–	–	–	–	–	–
Nc1c(Cl)cc([N+](=O)[O-])cc1Cl	–	inactive	–	inactive	inactive	inactive	inactive	inactive	inactive	–	27.5 µM (active)	–	–	–	inactive	30.6 µM (active)	inactive	inactive	–	–
CCCCNC(=O)n1c(NC(=O)OC)nc2ccccc21	inactive	inactive	inactive	inactive	inactive	inactive	6.08 µM (active) and inactive	30.6 µM (active)	–	inactive	60.8 µM (active)	–	–	–	inactive	–	inactive	–	inactive	inactive
CCOC(=O)C(C)OC(=O)c1cc(Oc2ccc(C(F)(F)F)cc2Cl)ccc1[N+](=O)[O-] (stereo unspecified)	inactive	inactive	–	inactive	inactive	inactive	inactive	–	–	inactive	30.5 µM (active)	–	–	–	inactive	30.5 µM (active)	inactive	–	inactive	inactive
